Our source for the inhibition values is PubChem BioAssay AID1376 (SRMLSC, 2008).

SMILES strings stand for the structures. The whole screen tested about 220,000 compounds, of which about 530 (0.24%) were called active. Rule as the data show it: active = inhibition above about 13%; inconclusive = no clear call, values can overlap the other calls; inactive = below that. The full list was thinned out, with actives kept by preference. Entries with a potency or affinity are not part of this list.

A word on the inhibition: it is the change of the read-out against control, counted positive when it falls.

The target of this experiment is Bifunctional protein GlmU (Mycobacterium tuberculosis (strain ATCC 25618 / H37Rv)) (UniProt P9WMN3). Put plainly: inhibition of mycobacterial GlmU enzyme – biochemical, glucosamine-1-phosphate acetyltransferase (AID 1376).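 Also: 0% = complete reaction with vehicle and 100% = reaction without substrate.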 The note with it: M. tuberculosis GlmU acetyltransferase enzyme assay; hits give high values;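 tested at 30 µM in the primary screen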.
Sequence of Bifunctional protein GlmU (Mycobacterium tuberculosis (strain ATCC 25618 / H37Rv)) (P9WMN3 whole entry, looked up): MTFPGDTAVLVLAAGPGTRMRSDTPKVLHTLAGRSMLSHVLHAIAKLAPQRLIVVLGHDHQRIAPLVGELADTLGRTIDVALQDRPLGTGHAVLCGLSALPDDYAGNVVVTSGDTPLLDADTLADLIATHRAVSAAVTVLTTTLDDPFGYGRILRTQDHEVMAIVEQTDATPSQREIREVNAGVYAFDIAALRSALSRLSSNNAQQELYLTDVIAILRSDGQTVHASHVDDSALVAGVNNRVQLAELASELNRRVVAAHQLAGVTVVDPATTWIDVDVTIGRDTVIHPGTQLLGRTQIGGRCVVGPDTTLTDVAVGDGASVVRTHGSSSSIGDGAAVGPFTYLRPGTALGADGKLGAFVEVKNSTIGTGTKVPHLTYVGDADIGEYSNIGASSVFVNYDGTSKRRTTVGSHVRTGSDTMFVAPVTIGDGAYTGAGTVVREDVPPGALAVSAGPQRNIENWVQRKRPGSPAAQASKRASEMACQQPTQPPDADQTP
`CC(=O)NC1(C(F)(F)F)C(=O)Nc2c1c(=O)[nH]c(=O)n2CCc1ccccc1` (stereo unspecified): the inhibition is 1.88% (inactive).
For the compound `O=C(OC1Cn2c(=O)ccc(=O)n2C1)c1ccc([N+](=O)[O-])cc1`, the inhibition was 1.59% (inactive).
The same measure for `O=S(=O)(NCc1ccc(F)cc1)c1ccc2c(c1)OCCO2`: 4.82% (inactive).
As for `CCNC(=O)CCS(=O)(=O)c1ccc2ccccc2c1`, the inhibition is 5.84% (inactive).
Regarding `CCC(c1nnnn1CCC(C)C)N1CCC(C(N)=O)CC1` (stereo unspecified), the inhibition was 2.94% (inactive).
The same measure for `O=C(O)c1cccc(NN=C2c3ccccc3-c3ccccc32)c1`: 1.86% (inactive).
Take `CN(C)c1ccc(/C=C/c2ccc3ccccc3[n+]2C)cc1`: the inhibition is -0.66% (inactive).
Consider `COc1cc2cccc(OC)c(=O)c2c(O)c1OC`, for which the inhibition is -3.83% (inactive).
On to `O=c1cc(O)c2c(=O)n(-c3ccccc3)c3c(c2o1)CCCCCC3`, for which the inhibition was 0.45% (inactive).
With `Clc1nssc1=Nc1ccccc1` the figure was 14.6% (active).
With `Cc1ccc(NC(=O)C2c3ccccc3Oc3ccccc32)nc1` the figure was -2.94% (inactive); with `Oc1ccc(/C=N/N(Cc2ccccc2)c2ccccc2)c(O)c1O`, 13.5% (active).
With `Cc1ccc(C(=O)OC2OC(=O)C(Cl)=C2N2CCOCC2)cc1` (stereo unspecified) the figure was 7.25% (inactive); with `CCN(CC)c1ccc(/C=c2\sc3nc4ccccc4n3c2=O)c(O)c1`, -2.52% (inactive).
As for `CN(C)CCCOc1cccc(Oc2ccccc2)c1`, the inhibition is -1.51% (inactive).
For the compound `O=C(c1ccccc1F)N1CCCC(C(=O)N2CCN(c3ccccc3)CC2)C1` (stereo unspecified), the inhibition is 4.78% (inactive).
For `COc1cc(C(Nc2ccc(S(=O)(=O)N3CCC(C)CC3)cc2)C(=O)NCC2CCCO2)cc(OC)c1OC` (stereo unspecified), the inhibition was 0.15% (inactive).
The same measure for `O=C1c2ccccc2C(=O)N1CC(=O)N1c2ccccc2Sc2ccccc21`: -6.14% (inactive).
The same measure for `CCOc1ccc(OCC(=O)c2c(O)c3ccccc3oc2=O)cc1`: 14.2% (active); for `CCNC(=O)Oc1ccc[nH]c1=O`: 6.02% (inactive).
With `O=C(Nc1ccccc1)c1ccc2snnc2c1` the figure was -0.53% (inactive); with `CCc1cc2c(SCC(=O)c3ccccc3)ncnc2s1`, -3.16% (inactive).
On to `CN(C)CCCOC(=O)c1cc2ccccc2o1`, for which the inhibition is -2.64% (inactive).
On to `O=C(CSCc1ccc(Cl)cc1Cl)Nc1ccccc1C(=O)Nc1ccc(C(=O)O)cc1`, for which the inhibition is -3.25% (inactive).
With `CCCNC(=O)Cn1cnc2sc(C(=O)Nc3cc(OC)c(OC)c(OC)c3)c(C)c2c1=O` the figure was 1.29% (inactive); with `COCCNC(=O)c1cc2c(=O)n3cccc(C)c3nc2n1C`, 3.57% (inactive).
The same measure for `CCS(=O)(=O)N1Cc2ccccc2CC1C(=O)Nc1nc(C)cs1` (stereo unspecified): -3.38% (inactive); for `Cc1ccc(-n2c(C)nc3c(cnn3-c3ccc(C)c(C)c3)c2=O)cc1C`: 6.8% (inactive); for `O=C(O)c1cccc2c1NC(C(=O)O)C1CC(Sc3ccccc3[N+](=O)[O-])C(Cl)C21` (stereo unspecified): 30.8% (active).
With `Cn1c(COc2ccccc2)nnc1SCC(=O)Nc1ccc(S(N)(=O)=O)cc1` the figure was 1.92% (inactive).
`CNc1nc(C)nc(-n2nc(C)cc2C)n1`: the inhibition was 13.6% (active).
With `Nc1c(C(=O)NCC2CCCO2)sc2nc3c(c(-c4ccco4)c12)CC/C3=C\c1ccco1` (stereo unspecified) the figure was 12.4% (inactive).
On to `CN(c1ccccc1)S(=O)(=O)c1ccc(NC(=S)Nc2ccccc2)cc1`, for which the inhibition was 18.1% (active).
With `O=C(CSc1nc2ccccc2o1)N1CCN(S(=O)(=O)c2ccc3ccccc3c2)CC1` the figure was -1.93% (inactive); with `CC(C)(C)NC(=S)Nc1ccc(Br)cc1`, 1.07% (inactive).
With `CCN(CC)C(=O)Cc1c(O)c2ccccc2[nH]c1=O`, the inhibition was 1.17% (inactive).
With `O=C(/C=C/NNC(=O)c1ccccc1)c1ccc(Br)cc1` the figure was -1.06% (inactive); with `Cc1nn(-c2ccccc2)c(=S)c2ccccc12`, -0.11% (inactive).
For the compound `CCCCSc1nc(CCC)cc(=O)[nH]1`, the inhibition is 3.53% (inactive).
The same measure for `Cc1c(Cl)c([N+](=O)[O-])nn1CCCC(=O)Nc1cccc(Cl)c1Cl`: -3.35% (inactive); for `O=C(O)c1cc(S(=O)(=O)Nc2ccc(N3CCCCC3)cc2)ccc1Cl`: 14.1% (active); for `Nc1ncnc2c1ncn2[C@@H]1O[C@H](CO)[C@@H](O)[C@H]1O`: -4.56% (inactive).
On to `O=C(CSc1nnc(Cc2cccs2)n1-c1ccccc1)NCc1ccc2c(c1)OCO2`, for which the inhibition is 5.29% (inactive).
For `CNCc1nc2ccccc2[nH]1`, the inhibition was 2.1% (inactive).
As for `O=CC(Cl)P(=O)(N1CCOCC1)N1CCOCC1` (stereo unspecified), the inhibition is 5.15% (inactive).
For `COC(C(=O)NCc1ccc(C)cc1)c1ccccc1` (stereo unspecified), the inhibition was -0.55% (inactive).
Take `COc1cc(S(=O)(=O)N2CCOCC2)ccc1NC(=O)CSc1nnc(N)s1`: the inhibition is 10.7% (inactive).
With `CCSc1nnc(NS(=O)(=O)c2ccc(C)cc2)s1` the figure was -1.65% (inactive); with `N/C(=N\S(=O)(=O)c1cc(C(F)(F)F)cc(C(F)(F)F)c1)c1cccs1`, 13.9% (active); with `COCCCNc1ncnc2nc[nH]c12`, -2.31% (inactive).
Regarding `O=C(/C=C/c1ccco1)NC(=S)Nc1cccc(-c2nc3ccccc3s2)c1`, the inhibition was -0.02% (inactive).
Regarding `Cc1ccc(-n2c(N)c(C(=O)N3CCOCC3)sc2=S)cc1`, the inhibition was -2.93% (inactive).
The same measure for `COCCn1c(SCC(=O)c2[nH]c(C)c(C(C)=O)c2C)nc2ccccc21`: 3.37% (inactive).
With `Cc1noc(C)c1C(=O)N1CCc2ccccc21` the figure was 12.9% (active); with `Cc1cccc(Cn2c(N3CCc4ccccc4C3)nc3c2c(=O)[nH]c(=O)n3C)c1`, 2.16% (inactive).
The same measure for `CCC(C)(C(=O)NC1CCCCC1)N(C(=O)c1ccccn1)c1ccccc1` (stereo unspecified): 2.61% (inactive).
On to `CCN1CCN(c2cc(C)c3cc(NC(=O)c4cnccn4)ccc3n2)CC1`, for which the inhibition is -5.83% (inactive).
The same measure for `COC(=O)c1ccccc1NC(=O)CCS(=O)(=O)c1ccc(Br)s1`: 6.53% (inactive); for `Cc1ccc2c(c1)sc1nc(=O)n(-c3ccccc3)c(=O)n12`: 4.71% (inactive); for `CCCCC(=O)Nc1ccc(C(=O)Nc2ccc(S(=O)(=O)Nc3ccc(C)cc3)cc2)cc1`: 3.43% (inactive).
With `O=C(CN(Cc1ccccc1)C(=O)c1cc2c(s1)CCC2)NCc1cccs1` the figure was 14.9% (active).
The same measure for `Cc1cc(NC(=O)CSc2nc(-c3ccccc3)c(C#N)c(=O)[nH]2)no1`: 8.24% (inactive); for `CC(C)(C)N1C(=O)c2ccccc2NC(=O)N1Cc1ccccc1`: -6.09% (inactive); for `O=C1NC(=O)N(Cc2ccc(F)cc2)C(=O)/C1=C/c1cccs1`: -2.44% (inactive).
With `O=C(CCN1C(=O)c2ccccc2C1=O)NC(=S)Nc1ccccc1`, the inhibition is 2.69% (inactive).
On to `CS(=O)(=O)C1=NSC2=NC(=O)/C(=C\c3ccc(-c4ccccc4)o3)C(=N)N21`, for which the inhibition is -0.37% (inactive).
For `Cc1ccc(C(=O)Nc2ccc(Oc3ccc(C(=O)O)c(C(=O)O)c3)cc2)cc1C`, the inhibition is 47.7% (active).
With `CC(=O)c1ccc(N2CCN(C(=S)Nc3ccccc3F)CC2)cc1` the figure was -4.01% (inactive); with `CCC(=O)N1CCc2cc(Br)cc(S(=O)(=O)CCC(=O)N(CC)CC)c21`, -2.77% (inactive); with `CCN1CCN(c2cc(C)c3cc(NC(=O)c4ccccc4F)ccc3n2)CC1`, -4.15% (inactive).
The same measure for `O=C(NCc1cccc(Cl)c1)c1ccc(S(=O)(=O)Nc2cccc(C(F)(F)F)c2)cc1`: 6.21% (inactive).
For `O=C(NCCCN1CCOCC1)c1sc2cc(Cl)ccc2c1Cl`, the inhibition was 4.82% (inactive).
The same measure for `CCOC(=O)Cc1csc(NC(=O)c2cc(C)cc(C)c2)n1`: -2.68% (inactive); for `Cc1cc(Cc2ccc(N)c(C)c2)ccc1N`: -3.87% (inactive).
`CC1=C(C/C(C)=C/c2ccccc2)/C(=C/CO)[C@H](O)[C@](C)(O)C12CC2`: the inhibition was 13.9% (active).
With `CCCNC(=O)c1ccc(CNc2c(N3CCC(C(=O)OCC)CC3)c(=O)c2=O)cc1` the figure was -8.96% (inactive).
The same measure for `CCOc1ccc(S(=O)(=O)N2CCN(C(=S)NC3CC3)CC2)cc1`: 4.79% (inactive); for `C=CCOC(=O)C1=C(C)N(C)C(=O)NC1c1cc2c(cc1Br)OCO2` (stereo unspecified): 0% (inactive).
With `Cc1c(Br)c(=O)oc2c(Br)c(O)ccc12` the figure was 4.5% (inactive).
With `Cc1nc([N+](=O)[O-])cn1-c1nc2ccccn2c1[N+](=O)[O-]`, the inhibition is -6.37% (inactive).
With `O=C1c2ccccc2S(=O)(=O)c2cc(C(=O)N3CCN(c4ccccc4)CC3)ccc21` the figure was -0.95% (inactive); with `Oc1ccc(NCc2ccccc2OCc2ccccc2)cc1`, 1.63% (inactive); with `O=c1cc(O)c2c(=O)n(-c3ccccc3)c3c(c2o1)CCCCC3`, 13% (active).
The same measure for `C=CCn1c(COc2ccccc2)nnc1SCC(=O)Nc1ccc(S(N)(=O)=O)cc1`: 0.44% (inactive); for `O=c1c2[nH]c3cccc(Cl)c3c2ncn1CCN1CCCCC1`: 0.41% (inactive).
The same measure for `O=C(COc1ccc(Cc2ccccc2)cc1)c1ccc(F)cc1`: -3.15% (inactive).
Take `CCn1c(SCC(=O)NCCc2ccccc2)nnc1C(C)C`: the inhibition is 1.51% (inactive).
With `Cc1ccccc1C(=O)N1CCN(c2ccc([N+](=O)[O-])c(NCc3cccnc3)c2)CC1` the figure was 14.5% (active); with `COc1ccc(-c2nnc(SCC(=O)NCc3ccco3)n2C)cc1`, 3.67% (inactive).
Regarding `CC1(C)OC(=O)C(=Cc2ccc(-c3ccc(S(N)(=O)=O)cc3)o2)C(=O)O1`, the inhibition was -2.03% (inactive).
As to `Cc1cc(C)n2nc(C(=O)NCCc3ccccc3)nc2n1`, the inhibition is 14.6% (active).
The same measure for `CC(C)N1CCc2c(sc(NC(=O)c3cc(-c4cccs4)nc4ccccc34)c2C(N)=O)C1`: -3.1% (inactive); for `O=C(Nc1ccc(Cl)cc1)N1CCN(c2ccccc2)CC1`: -0.29% (inactive).
For the compound `O=C(O)C1Nc2c(O)cccc2C2C=CCC12` (stereo unspecified), the inhibition was 33.7% (active).
With `Oc1ccc(Cl)cc1/C=N/c1nccs1` the figure was 5.12% (inactive); with `Cc1ccc(NC(=O)CN2C(=O)S/C(=C\c3ccc(-c4cccc(C(=O)O)c4C)o3)C2=O)cc1`, 3.05% (inactive).
With `CC1CCc2sc(C(=O)OCC(=O)NCc3ccccc3)cc2C1` (stereo unspecified), the inhibition is -4.45% (inactive).
With `CCn1ncc(Br)c1C(=O)Nc1ccn(C23CC4CC(CC(C4)C2)C3)n1` the figure was -4.08% (inactive); with `O=C(O)c1cccc(-n2cccc2/C=C2\NC(=O)N(Cc3ccc(F)cc3)C2=O)c1`, 13.9% (active); with `O=C(O)C1Nc2c(C(=O)N3CCOCC3)cccc2C2C=CCC12` (stereo unspecified), 1.95% (inactive).
As to `Cc1cc(C)c(S(=O)(=O)Nn2cnnc2)c(C)c1`, the inhibition is -3.71% (inactive).
The same measure for `O=C(c1ccc(O)cc1)c1ccc(C(=O)O)c(C(=O)O)c1`: 12.8% (active); for `COc1ccc(-c2cc3nc(-c4ccccc4)cc(N4CCC5(CC4)OCCO5)n3n2)cc1`: 5.97% (inactive); for `CC(=O)c1ccc(N2CCN(C(=S)Nc3cc(C)ccc3C)CC2)cc1`: -4.28% (inactive).
The same measure for `CCOc1ccc(N2C(=O)CC(n3nc(C)cc3C)C2=O)cc1` (stereo unspecified): 1.73% (inactive).
With `O=C1C=C(N2CCOCC2)C2(CCCCC2)O1` the figure was -4.46% (inactive).
